# High-throughput results deposited in PubChem by The Scripps Research Institute Molecular Screening Center.
# DAX1 inh-1: blocks DAX1 repression of SF-1 activated StAR promoter | HEK293T StAR-luciferase reporter, SF-1/DAX-1 repression relief | 370,000 compounds, 1.1% hits | inhibition, % at 6.8 µM;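 active means inhibition above the mean over all tested compounds plus 3 SD, cut at about 3.6% in these data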;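 further: 0% = DAX-1 cells with DMSO and 100% = cells lacking DAX-1 with DMSO; higher inhibition means more luminescence from relief of DAX-1 repression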
# DAX1 inh-2: inhibits human nuclear receptor DAX1; AID 504766; HEK293 Gal4-DAX1 luciferase reporter, luminescence; inhibition, % at 6.75 µM; P51843; 340,000 compounds, 0.99% hits;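 active means inhibition above the mean over all tested compounds plus 3 SD, cut at about 4.2% in these data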;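 further: 0% = DAX1-transfected cells with DMSO and 100% = empty-vector control cells with DMSO; inhibition shows as a rise in luminescence from relieved DAX1 repression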
# hgDAF-12 ag: activates the H. glycines DAF-12 receptor ligand-binding domain; HEK293 GAL4-hgDAF12 UAS-luciferase reporter, agonist luminescence; normalized to butyrate control; activation, % at 6.8 µM; 370,000 compounds, 1.8% hits;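 active means activation above a cutoff set at the mean of all screened compounds plus 3 SD, cut at about 10% in these data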;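 further: 0% = DMSO wells and 100% = sodium butyrate wells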
# AHR act: activates the human aryl hydrocarbon receptor; AID 2796; 320,000 compounds, 2.5% hits; activation, % at 5 µM; P35869; AHR-responsive luciferase reporter cells, luminescence; in the data active means activation above about 47%;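 further: 0% = vehicle wells and 100% = reference agonist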
# hcDAF12 agonist: activates DAF-12 receptor from parasite H. contortus; AID 652067; HEK293 hcDAF-12 lit1-tk-luc reporter, luminescence; 0% DMSO, 100% Δ7-dafachronic acid; activation, % at 6.8 µM; 370,000 compounds, 1.4% hits;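 active means activation above the mean of all tested compounds plus 3 SD, cut at about 5.5% in these data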;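 further: 100% = response to 3 µM Δ7-dafachronic acid high control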
# ssDAF12 agonist: activates DAF-12 receptor from parasite S. stercoralis | HEK293 ssDAF-12/GRIP1 lit1-tk-luc reporter, luminescence; % of 3 µM dafachronic acid response | activation, % at 6.8 µM | 370,000 compounds, 1% hits;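 active means activation above the mean over all tested compounds plus 3 SD, cut at about 0.9% in these data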;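 further: 0% = DMSO-only wells and 100% = 3 µM delta7-dafachronic acid wells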
# hgDAF12 conf: confirmation of H. glycines DAF-12 agonists. shares compounds with hgDAF-12 ag. HEK293 GAL4-hgDAF12 luciferase reporter, agonist mode; percent of butyrate response. activation, % at 6.8 µM. 3,300 compounds, 80% hits;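 active means mean activation over triplicate wells above the hit cutoff derived from the earlier primary screen, cut at about 11% in these data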;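 further: 0% = DMSO low control and 100% = 2 mM sodium butyrate high control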
# LXR ag 2: activates human LXR-beta, counter-screen for DAF-12 agonists; HEK293 Gal4-LXR luciferase reporter, 24 h; shares compounds with hgDAF-12 ag; activation, % at 6.8 µM; 3,300 tested, under 10 active;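 active means mean activation of the triplicate above a set limit carried over from the primary screen, none filed active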
# Target sequence (P55055 whole entry, looked up, the tested form may be a part): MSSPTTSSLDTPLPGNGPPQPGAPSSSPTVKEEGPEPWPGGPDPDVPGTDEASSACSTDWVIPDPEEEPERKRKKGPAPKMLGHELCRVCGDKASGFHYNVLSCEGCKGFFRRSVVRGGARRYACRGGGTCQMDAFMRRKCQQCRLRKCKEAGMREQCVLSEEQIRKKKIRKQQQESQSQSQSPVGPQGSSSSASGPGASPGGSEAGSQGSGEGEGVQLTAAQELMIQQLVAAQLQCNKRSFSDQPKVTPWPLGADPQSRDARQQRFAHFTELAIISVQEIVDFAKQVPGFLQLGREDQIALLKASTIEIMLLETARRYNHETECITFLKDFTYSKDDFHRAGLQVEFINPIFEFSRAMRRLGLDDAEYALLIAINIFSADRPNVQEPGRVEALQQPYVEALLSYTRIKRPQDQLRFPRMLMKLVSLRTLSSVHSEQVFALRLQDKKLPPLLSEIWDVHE
# Numbers without * were called inactive; . = no result shown. Most compounds without a hit are left out; they make up all but 5.7% or so of the library.
SMILES,DAX1 inh-1,DAX1 inh-2,hgDAF-12 ag,AHR act,hcDAF12 agonist,ssDAF12 agonist,hgDAF12 conf,LXR ag 2
Cc1ccc(/C=N/NC(=O)C(=O)N/N=C/c2ccc(C)o2)o1,0.4,0.2,3.3,5.3,-0.6,-1.6,.,.
C/C(=N\NC(=O)COc1ccccc1[N+](=O)[O-])c1cccs1,1.8,-0.2,15.1*,57.4*,4.2,-0.1,10.9*,0.4
CCn1c(CNC(=O)C(C)(C)C)nc2ccccc21,-0.4,0.4,2.1,-2.2,-0.5,-0.1,.,.
O=C(COc1ccc(Cl)cc1)Nc1nnc(S(=O)(=O)N2CCCCCC2)s1,-0.3,-1.1,-0.6,-1.7,-0.4,-1.1,.,.
O=C(OCc1nc2ccccc2s1)c1ccccc1O,3.6,0.3,6.2,6.5,3.3,0.0,.,.
O=C(CNC(=O)c1cccs1)c1ccc(Br)cc1,1.9,0.2,14.9*,-3.9,1.7,-0.7,14.0*,0.7
CC(=O)N1c2ccc(N=Cc3cc(Br)cc(Br)c3O)cc2CC1C (configuration not stated),.,.,.,-1.4,.,.,.,.
CCn1nc(C(=O)Nc2cccc(C(F)(F)F)c2)c(Cl)c1Cl,-0.8,0.0,-0.4,44.6,-1.8,-1.1,.,.
Cc1noc(C(=O)Nc2cccc(Cl)c2)c1Cl,0.1,2.9,6.3,.,2.9,0.6,.,.
O=C(Nc1ccc(Cl)cn1)c1ccc2c(Cl)c3c(nc2c1)CCC3,1.8,2.8,15.0*,1.0,1.9,-1.4,7.7,1.2
Cc1ccc(/C=C/C(=O)N2CCCC(C)C2)cc1 (configuration not stated),4.4*,-0.1,14.7*,1.2,3.1,1.2*,14.3*,0.8
CCC(=O)Nc1cccc(NC(=S)NC(=O)c2cc3ccccc3o2)c1,2.1,2.1,15.7*,9.2,4.9,0.7,22.3*,0.9
Nc1nc(N)nc(-c2cccc(Br)c2)n1,4.2*,2.5,14.0*,.,1.0,-0.2,11.2*,0.5
Fc1nc(F)c(F)c(NCCCNc2c(F)c(F)nc(F)c2F)c1F,0.8,0.5,-1.6,0.1,-1.4,-1.3,.,.
O=C(Nc1ccc(Cl)cn1)c1cccc(F)c1,-0.3,-1.4,17.2*,3.2,3.5,-0.3,16.8*,0.7
CC(C)(C)n1cnc2cc(NCc3ccc(Br)cc3)ccc21,1.4,4.2*,17.4*,13.0,2.6,-0.3,12.8*,0.6
O=C(CNC(=O)c1ccccc1F)OCc1csc(-c2ccccc2)n1,1.8,-0.1,3.0,10.4,0.0,-0.6,.,.
C[C@@H]1C(c2ccccc2)=NN(c2ccc(Br)cc2)[C@H]1C(=O)N1CCOC1=O,2.9,0.3,0.3,.,-0.1,-1.0,.,.
COc1ccc(C2(C)NC(=O)N(CC(=O)Nc3ccc(-c4nc5ccc(C)cc5s4)cc3)C2=O)cc1 (configuration not stated),3.6,.,18.8*,1.6,2.2,0.1,11.0*,0.5
O=C(c1cc(-c2ccc(Cl)c(Cl)c2)on1)N1CCCCC1,1.1,1.2,7.4,-3.1,2.4,-0.3,.,.
CC(=O)c1sc(Nc2nc(C)cc(C)n2)nc1C,.,-1.0,.,18.3,.,.,.,.
Nc1[nH]c(C(=O)c2ccccc2)c(-c2cccc3ccccc23)c1C(=O)c1cccs1,0.9,.,3.5,.,3.5,0.0,.,.
Cc1nc(Nc2ccc3c(c2)OCCO3)c2c(C)c(C)sc2n1,-1.3,-2.2,0.1,46.9,-0.4,-0.5,.,.
CCN(CC)CCOC(=O)c1ccc(NC(=O)c2cn(-c3ccccc3)nc2-c2cccs2)cc1,3.0,2.4,14.9*,.,3.7,-0.3,7.5,0.1
OCCN1CCN(CC(O)C(F)(F)F)CC1 (configuration not stated),-0.2,-0.5,-4.8,0.8,-1.5,-1.7,.,.
SMILES,DAX1 inh-1,DAX1 inh-2,hgDAF-12 ag,AHR act,hcDAF12 agonist,ssDAF12 agonist,hgDAF12 conf,LXR ag 2
O=C(O)c1ccccc1N/N=C/c1c(Sc2nnnn2-c2ccccc2)nc2ccccn2c1=O,1.7,-0.3,-1.6,1.6,-1.0,0.0,.,.
O=C(NCCc1ccccc1)c1ccc(-c2cccnc2)c2ccoc12,4.3*,.,14.2*,.,1.3,0.7,10.6*,0.5
CCC(=O)Nc1cccc(-c2ccc(N3CCC(C)CC3)nn2)c1,2.2,0.7,17.6*,-10.0,5.8*,1.0*,12.5*,0.9
O=C(/C(C=Nc1cc2c(oc1=O)CCCC2=O)=C(\O)c1ccccc1)c1ccccc1,1.7,3.2,13.6*,-2.1,2.8,-0.5,6.1,0.2
C(=C\c1nnc2c3ccccc3ncn12)/c1ccccc1,0.5,-2.5,15.4*,67.4*,6.1*,2.5*,18.4*,0.7
COc1cc(Br)c(C2CC(=O)Nc3cc(OC)c(OC)cc32)cc1OC (configuration not stated),0.0,-1.3,-3.2,.,-2.1,-1.3,.,.
Cc1[nH]c2ccccc2c1/C=N/NC(=O)c1cccs1,1.9,7.9*,14.0*,74.0*,6.1*,0.9*,4.6,0.1
O=C(NCc1cccs1)c1cc(-c2ccc(O)cc2)on1,2.6,5.7*,14.8*,5.2,4.2,-0.8,18.0*,0.7
Cc1ccc(/C=N/NC(=O)c2ccoc2C)o1,1.7,1.4,14.1*,33.9,5.4,0.0,4.5,0.0
O=C(COc1ccccc1[N+](=O)[O-])Nc1ccc(Br)cc1,2.5,6.8*,16.4*,52.7*,3.3,0.6,11.3*,0.4
COC(=O)c1sc(NC(=O)c2ccc(C)o2)nc1C,1.6,-0.7,13.8*,24.5,2.4,0.2,10.5*,0.8
CCOc1ccc(CN(CCC#N)C(=S)NC(=O)c2ccccc2)cc1,-0.8,0.2,17.4*,0.9,-2.0,-1.4,-1.8,0.0
CNc1cccc(-c2cccc(O)c2)n1,1.9,.,17.3*,.,-0.1,-0.6,9.2,0.3
Cc1cccc(NC(=O)C2CCN(c3ncccn3)CC2)c1C,-1.6,.,-0.2,.,2.3,-1.1,.,.
CN(Cc1ccccc1)c1nc(CN2CCOCC2)nc2scc(-c3ccccc3)c12,-0.2,-0.3,-1.9,-1.9,-2.9,-1.7,.,.
Cc1ccccc1N1CCN(C2CCCN(C(=O)CCC3(C)CC3)C2)CC1 (configuration not stated),-0.6,-0.9,-0.3,-2.1,0.9,-1.2,.,.
COc1ccc(-c2c(C)nc3c(-c4ccccn4)cnn3c2N)cc1,3.0,0.7,14.3*,.,5.0,0.3,10.5*,1.1
CC(C)n1cc(NC(=O)c2cc(-c3ccccc3)on2)cn1,-1.6,-2.6,14.2*,0.2,4.0,0.5,16.1*,0.3
